# In ChEMBL document CHEMBL3988442, “University of Dundee, Small-Polar-MMV Screening Library” (2021):
# Assays:
# [1] = biological target: T1, Aspartate--tRNA(Asp/Asn) ligase (Mycobacterium tuberculosis (strain ATCC 25618 / H37Rv)) (UniProt P9WFW3); experiment: Assay for Asp RNA synthetase-1 from Mycobacterium tuberculosis; type: functional; set-up: scale not given: direction of the effect not stated beside the values; conditions: 30 µM; further: in the data most compounds retested in dose-response had high values
# T1 sequence (whole entry): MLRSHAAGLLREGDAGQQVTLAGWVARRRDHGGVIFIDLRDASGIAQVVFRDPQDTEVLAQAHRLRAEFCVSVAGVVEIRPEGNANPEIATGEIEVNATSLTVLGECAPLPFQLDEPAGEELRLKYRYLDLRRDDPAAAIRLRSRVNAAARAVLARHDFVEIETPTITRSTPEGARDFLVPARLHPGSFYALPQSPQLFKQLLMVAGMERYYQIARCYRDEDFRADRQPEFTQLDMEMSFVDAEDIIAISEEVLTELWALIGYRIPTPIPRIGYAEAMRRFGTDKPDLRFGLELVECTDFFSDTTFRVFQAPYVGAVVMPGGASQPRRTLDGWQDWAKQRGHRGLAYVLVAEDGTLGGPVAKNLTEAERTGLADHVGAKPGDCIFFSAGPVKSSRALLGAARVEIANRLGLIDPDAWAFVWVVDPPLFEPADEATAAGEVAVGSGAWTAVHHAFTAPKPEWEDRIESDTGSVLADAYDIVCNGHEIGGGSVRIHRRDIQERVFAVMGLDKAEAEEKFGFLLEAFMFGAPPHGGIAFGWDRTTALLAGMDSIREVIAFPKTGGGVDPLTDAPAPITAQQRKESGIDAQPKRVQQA
# [2] = biological target: Shiga toxin 2 (Escherichia coli O157:H7) (UniProt P09385+P09386); experiment: E. coli 0.157:H7 Shiga Toxin SOP - stx2 screening assay; type: functional; set-up: scale not given: direction of the effect not stated beside the values; conditions: 30 µM
SMILES,Percent Effect [1] [%],Percent Effect [2] [%]
O=C(O)CCc1cccc(C2CCCN2Cc2ccc(F)c(F)c2)n1 (stereo unspecified),-0.372,2.71
c1ccc(OCC2CC3(CCN(Cc4ccncc4)CC3)CO2)nc1 (stereo unspecified),1.19,-30.5
CC(C)C(=O)NCC(=O)N(C)C1CCCN(C2Cc3ccccc3C2)C1 (stereo unspecified),1.1,0.34
